Activity calls are given as the source filed them. The calls were made as follows: active = hit-call score of the fitted dose curve at least 0.9, where 1 is the maximum; inactive = score below 0.9.

A short description of this assay: ATG_NFI_CIS: Attagene CIS-FACTORIAL HepG2 Assay for human Nuclear Factor I (NFI) (AID 2282989). The following applies: HepG2 cis-regulatory reporter, NFI response element transcription; actives raise or lower the signal. The protocol: ATG_CIS is a cell-based, multiplexed-readout assay that uses HepG2, a human liver cell line, with measurements taken at 24 hours after chemical dosing in a 24-well plate.ATG_NFI_CIS is one of 52 assay component(s) measured or calculated from the ATG_CIS assay. It is designed to make measurements of mRNA induction, a form of inducible reporter, as detected with fluorescence intensity signals by Reverse transcription polymerase chain reaction (RT-PCR) and Capillary electrophoresis technology.Data from the assay component ATG_NFI_CIS was analyzed into 1 assay endpoint. This assay endpoint, ATG_NFI_CIS, was analyzed with bidirectional fitting relative to DMSO as the negative control and baseline of activity. Using a type of inducible reporter, measures of mRNA for gain or loss-of-signal activity can be used to understand the reporter gene at the transcription factor-level as they relate to the gene NFIA. Furthermore, this assay endpoint can be referred to as a primary readout, because this assay has produced multiple assay endpoints where this one serves a reporter gene function. To generalize the intended target to other relatable targets, this assay endpoint is annotated to the dna binding intended target family, where the subfamily is nuclear factor I.
Human liver HepG2 cells are transiently transfected with multiple reporter transcription units (MRTUs) in 6-well plates using FuGene 6 reagent (Roche; 3 ml FuGene/1 mg DNA). The MRTU constructs are regulated by a cis-regulating element (promoter). […] A major difference between the CIS and TRANS system is that in CIS activities of endogenous TFs are measured, whereas the TRANS assay evaluates changes in activities of exogenous, chimeric NR-Gal4 proteins. […] At the end of 24 hour incubation, total RNA was isolated using TriZol reagent (Invitrogen). The isolated RNA is then reverse-transcribed using oligo(dT) primer and Mo-MLV reverse transcriptase (Invitrogen) with DNAse I (Ambion) treatment for 30 min. The one-tenth of the produced cDNA was amplified by PCR using Taq DNA polymerase (Invitrogen) and two reporter sequence-specific primers. The PCR products were fluorescently labeled by primer extension with 6-arboxyfluorescein (6-FAM) 5'-labeled reporter sequence-specific primer (2 min at 95 C, 20 s at 68 C and 10 min at 72 C) and these products were digested with 5U of HpaI (New England Biolabs) for 2h at 37 C. The fragments were purified using Qiaquick PCR columns (Qiagen), analyzed on an ABI 3130xL genetic analyzer (Applied Biosystems) with peak positions identified by using a set of X-rhodamine (ROX)-labeled MapMarker1000 molecular weight standards (BioVentures). The raw capillary electrophoresis data was processed using Attagraph software (Attagene).
Take `O=C(C1CCCCC1)N1CC(=O)N2CCc3ccccc3C2C1` (stereo not given): the call was inactive.
As for `CCCCCCCCCC/C=C/C1CC(=O)OC1=O` (stereo not given), the result was inactive.
On the same count and under the same terms, as for `CCCCCCCCCCCCCC`, the entry is “inactive”.
As for `c1cc(N(CC2CO2)CC2CO2)ccc1Cc1ccc(N(CC2CO2)CC2CO2)cc1` (stereo not given), the AC50 was 5.98 µM (active).
Consider `C1=CCC=C1`, for which the compound was classed as inactive.
Same read-out and setting: as for `Nc1nnc(-c2ccc([N+](=O)[O-])o2)o1`, the entry is “inactive”.
As to `CCO[Si](OCC)(OCC)c1ccccc1`, the compound was called inactive.
On the same count and under the same terms, as for `CCCCC(CC)COC(=O)CS` (stereo not given), the entry is “inactive”.
Same read-out and setting: the value for `CCC(C)NC(N)=O` (stereo not given) was “inactive”.
For the compound `CN1CCCC1`, the call was inactive.
The same measure, in the same setting: as for `Cc1ccnc(N)c1`, the entry is “inactive”.
On the same count and under the same terms, the value for `F[B-](F)(F)F` was “inactive”; that for `O=S(=O)(O)c1cccc2ccccc12` was “inactive”.
The same measure, in the same setting: the value for `CCCCCCC1CCC(=O)O1` (stereo not given) was “inactive”; that for `NC(=O)c1ccc(N)cc1` was “inactive”.
Turning to `O=C(c1ccccc1)c1ccccc1O`, the AC50 was 156 µM (active).
Turning to `CC(=O)OC(C)(C)Cc1ccccc1`, the compound was called inactive.
Still for that read-out and setting: as for `CC(C)CC(=O)O`, the entry is “inactive”; as for `CCCCOC(=O)COc1ccc(Cl)cc1Cl`, “inactive”; as for `CNC[C@H](O)[C@@H](O)[C@H](O)[C@H](O)CO`, “inactive”.
Consider `CC(C)CC(=O)CC(C)CC(C)C` (stereo not given), for which the result was inactive.
For `CCCOCCC`, the compound was called inactive.
The same measure, in the same setting: the value for `O=C(O)c1cc(Cl)cc(Cl)c1O` was “inactive”; that for `CC1=NN(c2cc(Cl)c(S(=O)(=O)O)cc2Cl)C(=O)C1N=Nc1ccc(S(=O)(=O)O)cc1` (stereo not given) was “inactive”; that for `OCCN(CCO)c1cccc(Cl)c1` was “inactive”.
Same read-out and setting: as for `Cc1cc(-n2nc3ccc(Cl)cc3n2)c(O)c(C(C)(C)C)c1`, the entry is “inactive”; as for `CCCc1c(OCCCCc2nn[nH]n2)ccc(C(C)=O)c1O`, “inactive”.
Regarding `COC(OC)C(C)c1ccccc1` (stereo not given), the result was inactive.
For the compound `CO[Si](CCCNCCN)(OC)OC`, the compound was classed as inactive.
On the same count and under the same terms, the value for `CC/C=C\CCCCCO` was “inactive”.
The same measure, in the same setting: the value for `CCCC[N+]1(C)CCCC1` was “inactive”.
On the same count and under the same terms, as for `CC(=O)CCc1ccccc1`, the entry is “inactive”.
Consider `CCOC(=O)c1ccccc1`, for which the result was inactive.
The same measure, in the same setting: the value for `CN(C)Cc1cc(C(C)(C)C)c(O)c(C(C)(C)C)c1` was “inactive”; that for `C[C@H]1C[C@H]2[C@@H]3CCC4=CC(=O)C=C[C@]4(C)[C@@]3(F)[C@@H](O)C[C@]2(C)[C@@]1(O)C(=O)CO` was “inactive”.
The same measure, in the same setting: the value for `Clc1ccc(Sc2cc(Cl)c(Cl)cc2Cl)cc1` was “inactive”.
The same measure, in the same setting: as for `CC/C=C\CC1=C(C)CCC1=O`, the entry is “inactive”; as for `NC(N)=Nc1nc(CSCCC(N)=NS(N)(=O)=O)cs1`, “inactive”; as for `CN(C)c1ccc(C(c2ccccc2)c2ccc(N(C)C)cc2)cc1`, “inactive”.
Regarding `Oc1ccc(Cl)cc1C1CCCC1`, the AC50 was 33.4 µM (active).

Source of the values: PubChem BioAssay (EPA / NIEHS).
